Assay outcomes (PubChem)
Hits are enriched below; roughly 2.8% of the tested compounds scored in any of these assays.
DRD3 antagonist = antagonists of human D3 dopamine receptor; D3R cells, DiscoveRx beta-arrestin luminescence, antagonist mode; active compounds read low; P35462; max response, negative = inhibition, %; 360,000 compounds, 2.5% hits; in the data active = max response below about -50%; inconclusive = no clear call, values can overlap the other calls
Target sequence (P35462 whole entry, looked up): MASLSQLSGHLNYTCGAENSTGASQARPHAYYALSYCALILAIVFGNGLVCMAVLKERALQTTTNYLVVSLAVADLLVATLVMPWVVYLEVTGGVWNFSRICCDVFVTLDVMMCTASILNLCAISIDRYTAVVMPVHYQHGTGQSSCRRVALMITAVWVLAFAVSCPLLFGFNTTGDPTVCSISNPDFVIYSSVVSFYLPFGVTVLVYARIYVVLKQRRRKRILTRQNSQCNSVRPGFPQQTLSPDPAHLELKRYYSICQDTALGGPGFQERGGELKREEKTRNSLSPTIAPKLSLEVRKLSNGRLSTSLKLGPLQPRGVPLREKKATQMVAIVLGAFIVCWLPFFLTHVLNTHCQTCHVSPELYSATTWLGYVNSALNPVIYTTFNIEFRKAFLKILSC
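Cells expressing the human receptor were seeded at 1500 cells/well, incubated overnight at 37 degrees C in 5% CO2, then exposed to library compounds with dopamine controls for 90 minutes at 37 degrees C before luminescent detection.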
DRD3 agonist = agonists of human D3 dopamine receptor. D3R DiscoveRx beta-arrestin cells, luminescence, 90 min. AID 652048. P35462. 410,000 compounds, 0.58% hits. max activation, %; in the data active = max activation above about 30%
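Agonist-mode cell screen: cells plated at 1500/well and incubated overnight at 37 °C, then exposed to library compounds for 90 min at 37 °C. Detection reagent was added for 30–60 min at room temperature, and luminescence was read.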
LDHA inh = blocks human lactate dehydrogenase A. activity change, % (values are at about 110 or 230 µM). P00338. AID 1347041. 480,000 compounds, 0.15% hits. purified LDHA, NADH/diaphorase-resazurin fluorescence; active compounds read low; in the data active = activity change below about -30%; inconclusive = mostly about -25% to -30%
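LDH5 2 nM; NADH 0.06 mM, pyruvate 0.2 mM; 200 mM Tris pH 7.4, EDTA, Tween-20; 5 min RT. Detection: diaphorase 0.133 mg/mL + resazurin 37 µM, fluorescence ex540/em590 at 0 and 20 min; normalized to enzyme-free and DMSO wells.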
PI4K2A inh = blocks human PI4K2A kinase activity. AID 1346378. Q9BTU6. purified PI4K2A, ADP-Glo luminescence, 1 h; active compounds read low. activity change, negative = inhibition, % at 76.9 µM. 420,000 compounds, 0.13% hits; in the data active = activity change below about -50%; inconclusive = mostly about -30% to -49%
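In this quantitative HTS, ADP production by PI4K2A was quantified luminescently after 1 h at ambient temperature; 100 microM adenosine served as plate-quality control.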
RGS4 inhibitor = human RGS4 inhibition; P49798; Transcreener GDP fluorescence polarization, RGS4-accelerated GTP hydrolysis; Potency, µM (series often up to 114 µM), usual class: inhibitors; 390,000 compounds, 0.039% hits; AID 504845; active = well fitted inhibition curve with a large enough effect; inconclusive = small, poorly fitted or top-dose-only effect; inactive = no such curve, though single readings can be large or run the other way; note: nearly all actives have a fitted effect of over 75% in size
Target sequence (P49798 whole entry, looked up): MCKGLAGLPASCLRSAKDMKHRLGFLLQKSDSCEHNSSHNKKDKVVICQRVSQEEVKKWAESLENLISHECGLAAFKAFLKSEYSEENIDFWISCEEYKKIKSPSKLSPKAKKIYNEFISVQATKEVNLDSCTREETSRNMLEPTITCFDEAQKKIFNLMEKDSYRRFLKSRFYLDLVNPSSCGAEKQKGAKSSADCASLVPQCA
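MLSMR compounds (23 nl, pin-transferred) preincubated 10 min at room temperature with a 500nM (2x) first reagent, then RGS4 at 900nM (2x) plus Transcreener GDP mix added; fluorescence polarization (620/688 nm) read before and after 90 min at 30 °C.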
Akt phos inh = Akt phosphorylation inhibition | activity change, % for hits at 50 µM | Neuro2A IGF-stimulated pAkt S473 HTRF, 20 min; active compounds read low | AID 651550 | 360,000 compounds, 0.32% hits; in the data active = activity change below about -80%; inconclusive = mostly about -51% to -80%
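Single-point screen (50 µM final compound) in Neuro2A cells stimulated 20 min with 6 nM IGF at 37 deg C. After lysis, Ser473-phosphorylated Akt read by HTRF (ex 330 nm, em 615/665 nm) as the 665/615 ratio.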
Numbers stand for hits; 0 = inactive; ? = inconclusive; - = not tested or not shown.

SMILES	DRD3 antagonist	DRD3 agonist	LDHA inh	PI4K2A inh	RGS4 inhibitor	Akt phos inh
COCCn1c(N(C)Cc2ccccc2)nc2c1c(=O)[nH]c(=O)n2C	-	-	0	-	-	-
CCOC(=O)C1=C(SCC)c2cc3c(n2C1=O)CCCC3	-56.7	0	0	0	0	0
O=C(CCCCCCC(=O)N/N=C/c1ccc(Cl)cc1)N/N=C/c1ccc(Cl)cc1	-	-	0	-	-	-
Cc1nc2ccc(C(=O)OC(C)C(=O)NC(N)=O)cc2nc1C (configuration not stated)	-	-	0	-	-	-
CCN(c1ccccc1)S(=O)(=O)c1nnc(NC(=O)CC(C)C)s1	-65.9	0	0	0	0	0
Oc1c(Br)cc(Br)cc1C=NCc1ccccc1	-57.4	0	0	?	0	0
Cc1ccc(CCC(=O)Nc2cccc3cccnc23)cc1	-	-	0	-	-	-
CCN1CCN(CCOCCOc2ccccc2)CC1	0	0	-30	0	0	0
CCCC(=O)OCCNc1cc(Sc2nccn2C)c2nonc2c1[N+](=O)[O-]	-91.9	0	0	0	?	0
CN(C)CCC=C1c2ccccc2C=Cc2ccccc21	-120	0	0	0	0	0
Cc1cc(-c2nn(-c3ccccc3F)cc2CN2CCCC(CO)C2)c(C)s1 (configuration not stated)	-53	0	0	0	0	0
Nc1cccc(OCC(F)(F)F)c1	-	-	0	-	-	-
CC1CCN(S(=O)(=O)c2ccc(NC(=O)CN3CCN(C)CC3)cc2)CC1	0	0	-41	0	0	0
O=C(CS(=O)c1ccc(C(F)(F)F)cc1[N+](=O)[O-])Oc1ccc(Cl)cc1 (configuration not stated)	-96.5	0	0	0	0	0
Cc1ccc(-c2cc(C(=O)O)c3cc(Cl)ccc3n2)cc1	-	-	0	-	-	-
Cc1cc(CSc2nc(C)cc(=O)[nH]2)c2ncccc2c1	0	31	0	0	0	0
COc1cc(CNC(=O)CCCc2cccs2)ccc1OCc1cccnc1	-	-	0	-	-	-
COc1ccc(/C=C/CN2CCCC(CO)(Cc3cccc(Cl)c3)C2)cc1 (configuration not stated)	-60	0	0	0	0	0
CCOc1cccc2cc(C(=O)NCCOC)c(=O)oc12	-	-	0	-	-	-
COCCNCCCOc1ccc(C)cc1Br	-51	0	0	0	0	0
Cc1ccc(C(c2nnnn2C(C)(C)C)N2CCC(C)CC2)cc1 (configuration not stated)	-52	0	0	0	0	0
COc1ccc(-c2ccc3c(c2)S(=O)(=O)c2cccc(C(=O)NC[C@@H]4CCCO4)c2C3=O)cc1OC	0	37	0	0	0	0
Cc1sc2ccccc2[n+]1CCC(C)S(=O)(=O)[O-] (configuration not stated)	-66.8	0	0	0	?	0
Cc1ccc(Nc2cc(C)nc(-n3nc(C)cc3C)n2)cc1	-	0	0	0	0	-
C=C(Br)CN1CCN(C(=O)CN2CCCC2)CC1	-	-	0	-	-	-
SMILES	DRD3 antagonist	DRD3 agonist	LDHA inh	PI4K2A inh	RGS4 inhibitor	Akt phos inh
CCOC(=O)C1CCCN(Cc2ccccc2Cl)C1 (configuration not stated)	0	0	0	0	0	0
Cc1onc(-c2ccccc2)c1-c1nnc(CN(C)CC(=O)N2CCCC2)o1	-	-	0	-	-	-
Oc1ccc(Cl)cc1CNCc1ccc(Cl)nc1	-65	0	0	0	0	0
O=C(CCN1CCN(c2ccccc2)CC1)c1ccc(Cl)cc1	-70	0	0	0	0	0
N#Cc1ccsc1NC(=O)c1cnccn1	-52.3	0	0	0	0	0
Cc1cccc(-n2c(O)c(C=NCCCN3CCOCC3)c3ccccc3c2=O)c1	0	0	0	0	0	-121%
OC(CCCN1CCCCC1)(c1ccccc1)c1ccccc1	-101	0	0	0	0	-
c1ccc(-c2ccccc2OCCCCN2CCCCCC2)cc1	-86	0	0	0	0	0
CCC(NC(=O)Nc1ccc(O)cc1)(C(F)(F)F)C(F)(F)F	0	0	0	-51.8	0	0
COc1ccc(/C=C/c2nc3ccccc3n2C)cc1	0	0	0	-88	0	0
O=C(OCc1ncc(-c2ccccc2)o1)c1ccc(O)cc1	-	-	0	-	-	-
Cc1cccc(NC(=O)Oc2ccc(Cl)c3cccnc23)c1	-120	0	0	0	-	0
C#CCOCCOCCOCCNc1nc(N2CCN(C(=O)CCCCCCCCCCNC(=O)[C@H](CCCCN)n3cc(C[C@@H](C)CC)nn3)CC2)nc(N2CCN(C(=O)CCCCCCCCCCNC(=O)[C@H](CCCCN)n3cc(C[C@@H](C)CC)nn3)CC2)n1	-51.0	0	0	0	?	0
CNc1c(C(=O)O)ccc2c1C(=O)c1ccccc1C2=O	-73.6	0	0	0	0	0
O=c1cc(CO)oc(CN2CCN(c3cccc(C(F)(F)F)c3)CC2)c1O	-64.4	0	0	0	0	0
COc1ccc(CNC(=O)C2CCC(=O)N(CCCN3CCCC3=O)C2)c(OC)c1 (configuration not stated)	0	33.2	0	0	0	0
CCSc1nc(-c2ccco2)ccc1C#N	-54	0	0	0	?	0
COc1ccc2nc(SCc3cccnc3)c(C#N)cc2c1	0	0	0	0	0	0
CC(C)CCCNCCNC(=O)/C=N/O	-	-	0	-	-	-
Clc1ccc(C2CC(c3ccccc3)Nc3ncnn32)cc1 (configuration not stated)	0	0	0	0	0	0
O=C(C[n+]1ccc(C(=O)c2ccccc2)cc1)Nc1cccc([N+](=O)[O-])c1	-94.7	0	0	0	-	0
O=C(Cc1cccs1)Nc1ccc(-c2nnc(-c3ccccc3)o2)cc1	0	0	0	0	0	0
C=CCn1cc(/C=N/Nc2nc3ccccc3[nH]2)c2ccccc21	-70	0	0	0	0	0
CC(=O)OCCCNc1cc(SCc2ccco2)c2nonc2c1[N+](=O)[O-]	0	0	0	?	?	0
CN1CCc2c(sc(/N=C/c3cc(Cl)ccc3O)c2C#N)C1	-50	0	0	0	0	0
SMILES	DRD3 antagonist	DRD3 agonist	LDHA inh	PI4K2A inh	RGS4 inhibitor	Akt phos inh
Cc1nc(Nc2nc(CSc3ccc(Cl)cc3)cc(=O)[nH]2)nc2c(C)cccc12	-	-	0	-	-	-
CC(C)CCC(CCNCc1cccs1)C1CCOC(C)(C)C1 (configuration not stated)	-	-	0	-	-	-
CC(C)(C)OC(=O)C[C@@H]1C/C=C\C[C@@H](CC(=O)N(CCO)Cc2ccccc2)C(=O)NCCOC1=O	-123	0	0	0	0	0
CCc1cc(SC#N)cc(C)c1NC(=O)CCl	-56.3	0	0	0	0	0
CCOC(=O)c1c(C)nc(C)c(C(=O)OCC)c1-c1cccnc1	0	0	0	0	0	0
CC(=O)Nc1ccccc1NC(=O)c1ccc2c(c1)OCO2	0	0	0	0	-	0
